Unmarked numbers belong to inactive results. Results filed as inconclusive are left out. Entries that show only a call come without a potency. Active and inactive are the calls of the source. Calls come from the whole dose curve; as a rule, active = well fitted curve in the direction sought with a large enough effect in the repeat runs; inconclusive = weak or mixed curves; inactive = no such curve, though single readings can be large; an effect the other way counts as inactive or inconclusive.
Legend:
[1] = qHTS RealTime-Glo MT Cell Viability Assay in HEK293 cells - 40 hour (AID 1224874); details: RealTime-Glo luminescence; max response: hits give low values; note: nearly all actives have a fitted effect of over 50% in size; note: potency is the fitted concentration of half-maximal effect
Outline: (§1)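 qHTS format; HEK293 cells with NanoLuc/prosubstrate reagent, 37 C/5% CO2 for 5 h pre-dosing; compounds 23 nL in DMSO; luminescence at each time point reflects viable cells.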

[2] = A CellTox Green Cytotoxicity Assay to monitor cytotoxicity in HEK293 cells - 24 hour (AID 1224875); note: series mostly up to about 77 µM; nearly all actives have a fitted effect of over 45% in size
Outline: (§2)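 Each value comes from one timepoint of a single continuous run in which HEK293 cells with CellTox Green were exposed to compound for up to 40 h at 37 C, dye fluorescence rising with cell death.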

[3] = A CellTox Green Cytotoxicity Assay to monitor cytotoxicity in HepG2 cells - 16 hour (AID 1224876); note: nearly all actives have a fitted effect of over 45% in size
Outline: (§3)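 Continuous culture of HepG2 cells with a membrane-impermeant DNA dye; rising fluorescence marks dead cells. Compound exposure lasted up to 40 h at 37 C, with reads every 8 h from 0 h.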

[4] = qHTS RealTime-Glo MT Cell Viability Assay in HepG2 cells - 32 hour (AID 1224877); note: nearly all actives have a fitted effect of over 55% in size
Outline: (§4)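 HepG2 cells were seeded at 600 cells/well together with NanoLuc luciferase and a cell-permeant prosubstrate, preincubated 5 h at 37 C/5% CO2, then pin-dosed with compounds in DMSO. Nonlytic luminescence from viable cells was read at each time point.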

[5] = A CellTox Green Cytotoxicity Assay to monitor cytotoxicity in HepG2 cells - 24 hour (AID 1224878); note: nearly all actives have a fitted effect of over 45% in size
Outline: as §3

[6] = A CellTox Green Cytotoxicity Assay to monitor cytotoxicity in HEK293 cells - 32 hour (AID 1224881); note: nearly all actives have a fitted effect of over 40% in size
Outline: as §2

[7] = A CellTox Green Cytotoxicity Assay to monitor cytotoxicity in HepG2 cells - 0 hour (AID 1224882); note: nearly all actives have a fitted effect of over 35% in size
Outline: as §3

[8] = A CellTox Green Cytotoxicity Assay to monitor cytotoxicity in HepG2 cells - 32 hour (AID 1224883); note: nearly all actives have a fitted effect of over 50% in size; note: potency is the fitted concentration of half-maximal effect
Outline: as §3

[9] = A CellTox Green Cytotoxicity Assay to monitor cytotoxicity in HEK293 cells - 8 hour (AID 1224884); note: nearly all actives have a fitted effect of over 35% in size
Outline: as §2

[10] = qHTS RealTime-Glo MT Cell Viability Assay in HepG2 cells - 16 hour (AID 1224885); note: nearly all actives have a fitted effect of over 50% in size
Outline: as §4

[11] = qHTS RealTime-Glo MT Cell Viability Assay in HEK293 cells - 8 hour (AID 1224887); note: top concentration of the series differs between compounds; nearly all actives have a fitted effect of over 50% in size
Outline: as §1

[12] = A CellTox Green Cytotoxicity Assay to monitor cytotoxicity in HEK293 cells - 16 hour (AID 1224888); note: nearly all actives have a fitted effect of over 35% in size
Outline: as §2

[13] = qHTS RealTime-Glo MT Cell Viability Assay in HepG2 cells - 0 hour (AID 1224889); note: nearly all actives have a fitted effect of over 50% in size; note: potency is the fitted concentration of half-maximal effect
Outline: as §4

[14] = A CellTox Green Cytotoxicity Assay to monitor cytotoxicity in HepG2 cells - 8 hour (AID 1224890); note: nearly all actives have a fitted effect of over 45% in size
Outline: as §3

[15] = qHTS assay to identify small molecule antagonists of the estrogen receptor alpha (ER-alpha) signaling pathway using the BG1 cell line in the presence of 0.1 nM 17-beta-estradiol - cell viability counter screen (AID 1259241); note: nearly all actives have a fitted effect of over 40% in size
Outline: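 In this screen, hormone-deprived VM7Luc4E2 cells were seeded at 4,000 per well, dosed with compound and 0.1 nM estradiol final, and incubated 22 hr at 37C and 5% CO2; fluorogenic live-cell protease signal reported viability.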

[16] = qHTS assay to identify small molecule antagonists of the androgen receptor (AR) signaling pathway using the MDA cell line in the presence of 0.5 nM R1881 - cell viability counter screen (AID 1259242); note: nearly all actives have a fitted effect of over 45% in size
Outline: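 Fluorescence from CellTiter-Fluor, which reports protease activity of live cells, was read 30 min after reagent addition to MDA-kb2 cells that had been incubated 16 hr with compound and 0.5 nM R1881.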

[17] = A CellTox Green Cytotoxicity Assay to monitor cytotoxicity in HepG2 cells - 40 hour (AID 1224879); note: nearly all actives have a fitted effect of over 40% in size
Outline: as §3

[18] = qHTS RealTime-Glo MT Cell Viability Assay in HEK293 cells - 0 hour (AID 1224880); note: nearly all actives have a fitted effect of over 45% in size; note: potency is the fitted concentration of half-maximal effect
Outline: as §1

[19] = qHTS RealTime-Glo MT Cell Viability Assay in HEK293 cells - 24 hour (AID 1224886)
Outline: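 HEK293 cells were seeded at 600 cells/well together with NanoLuc luciferase and cell-permeant prosubstrate, preincubated 5 h at 37 C/5% CO2, then given compound in DMSO by pintool. Luminescence from viable-cell prosubstrate reduction was read repeatedly over 40 h.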

| Structure (SMILES) | max response [1] | outcome [2] | outcome [3] | Potency [4] | outcome [5] | outcome [6] | Potency [7] | Potency [8] | outcome [9] | outcome [10] | Potency [11] | outcome [12] | Potency [13] | outcome [14] | outcome [15] | outcome [16] | Potency [17] | Potency [18] | Potency [19] | Potency [1] |
| --- | --- | --- | --- | --- | --- | --- | --- | --- | --- | --- | --- | --- | --- | --- | --- | --- | --- | --- | --- | --- |
| CCOc1ccc2nc(S(N)(=O)=O)sc2c1 | 6.72% | inactive | inactive | inactive | inactive | inactive | inactive | inactive | inactive | inactive | inactive | inactive | inactive | inactive | inactive | inactive | – | – | – | – |
| CC1=CC(=O)[C@H]2C[C@@H]1C2(C)C | – | inactive | inactive | inactive | inactive | inactive | – | inactive | inactive | inactive | inactive | – | inactive | inactive | inactive | inactive | inactive | inactive | inactive | – |
| CCCOC(=O)CC | 8.31% | inactive | inactive | inactive | inactive | inactive | inactive | inactive | inactive | inactive | inactive | inactive | inactive | inactive | inactive | inactive | inactive | – | inactive | – |
| CCCCCCC#CC(=O)OC | 11.4% | inactive | inactive | inactive | inactive | – | inactive | inactive | inactive | inactive | inactive | inactive | inactive | inactive | inactive | inactive | inactive | inactive | inactive | – |
| CNCCO | – | inactive | inactive | inactive | inactive | inactive | inactive | inactive | inactive | inactive | inactive | inactive | inactive | inactive | inactive | inactive | inactive | inactive | inactive | – |
| NC(=O)N1c2ccccc2CC(=O)c2ccccc21 | – | inactive | inactive | inactive | inactive | inactive | inactive | inactive | inactive | inactive | inactive | inactive | inactive | inactive | inactive | inactive | – | – | inactive | – |
| CC(=O)O[C@@]12CO[C@@H]1C[C@H](O)[C@@]1(C)C(=O)[C@H](O)C3=C(C)[C@@H](OC(=O)[C@H](O)[C@@H](NC(=O)OC(C)(C)C)c4ccccc4)C[C@@](O)([C@@H](OC(=O)c4ccccc4)[C@H]21)C3(C)C | – | inactive | inactive | inactive | – | inactive | – | 6.7 nM (active) | inactive | inactive | inactive | inactive | inactive | inactive | inactive | inactive | – | inactive | – | – |
| CCCCCCCCCCCCSC | 0.729% | inactive | inactive | inactive | inactive | inactive | inactive | inactive | inactive | – | inactive | inactive | inactive | inactive | – | inactive | inactive | inactive | inactive | – |
| CCNS(=O)(=O)c1ccc(C)cc1 | 0.516% | inactive | inactive | inactive | inactive | – | inactive | inactive | inactive | inactive | inactive | inactive | inactive | inactive | inactive | inactive | – | – | inactive | – |
| COC(=O)C1=C(C)NC(C)=C(C(=O)OC(C)C)C1c1cccc2nonc12 (stereo unspecified) | – | inactive | inactive | – | inactive | inactive | inactive | inactive | inactive | – | – | inactive | 1070 nM (active) | inactive | inactive | inactive | inactive | 1690 nM (active) | – | 16900 nM (active) |
| C1CCC2(CCCCO2)OC1 | -6.53% | inactive | inactive | inactive | inactive | inactive | inactive | inactive | inactive | inactive | inactive | inactive | inactive | inactive | – | inactive | – | – | inactive | – |
| Cc1onc(-c2c(Cl)cccc2Cl)c1C(=O)Cl | – | inactive | inactive | inactive | inactive | inactive | – | inactive | inactive | inactive | inactive | inactive | inactive | inactive | inactive | inactive | inactive | inactive | – | – |

Source: PubChem BioAssay (Tox21)
